Inconclusive results are not listed. A number with no mark means an inactive call. The source made the active and inactive calls. The call rests on the fitted dose curve.
On the % scale 0 is the no-effect control and ±100 the full control effect.

The nature of the test: qHTS assay for small molecule disruptors of the mitochondrial membrane potential - cell viability (AID 720634).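 Further: human HepG2 liver cancer cells; nearly all actives have a fitted effect of over 20% in size.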 Particulars: HepG2 viability, ATP luminescence (CellTiter-Glo), 1 h; series mostly up to 83.2 µM. The source says:
U.S. Tox21 Program National Center for Advancing Translational Sciences [NCATS] NIH Chemical Genomics Center [NCGC] U.S. Environmental Protection Agency [EPA] National Institutes of Environmental Health Sciences [NIEHS] National Toxicology Program [NTP] U.S. Food and Drug Administration [FDA] Tox21 Assay Overview: Mitochondrial membrane potential (MMP), one of the parameters for mitochondrial function, is generated by mitochondrial electron transport chain that creates an electrochemical gradient by a series of redox reactions. This gradient drives the synthesis of ATP, a crucial molecule for various cellular processes. Measuring MMP in living cells is commonly used to assess the effect of chemicals on mitochondrial function; decreases in MMP can be detected using lipophilic cationic fluorescent dyes. […] The dye accumulates in the mitochondria of healthy cells as aggregates, with red fluorescence. The mitochondrial potential decreases and the dye could not accumulate in the mitochondria and remains in the cytoplasm in monomers, with green fluorescence. In addition to the mitochondrial potential assay, these cells were also used to test the cytotoxicity by determining the cell viability in the culture based on the quantitation of ATP present. The cytotoxicity was measured in the same assay well of MMP assay.
Tox21 Assay Protocol Summary: 2,000 HepG2 cells in 5 uL/well were dispensed into black, clear-bottom 1536-well plates using a Multidrop Combi (Thermo Scientific) dispenser. The assay plates were incubated for an overnight at 37 C to allow cells to attach to the wells, followed by the transfer of 23 nL compound or DMSO vehicle by a pin tool (Kalypsys). The plates were incubated for 1 hr at 37 C and 5% CO2, followed by the addition of 5 uL of 2X m-MPI dye into each well using Flying Reagent Dispenser (Aurora Discovery) and then CellTiter-Glo reagent was added at 4 uL/well and incubated 30 min at room temperature. Then luminescence intensity was quantified on a ViewLux CCD-based plate reader.
Take `CCC(Cl)CC(Cl)C(Cl)C(Cl)C(Cl)C(C)Cl` (stereo not given): the activity change, negative = cytotoxicity is -14.9% [at 17.9 µM]. On to `C1=CCC2CC=CC2C1` (stereo not given), for which the molecule was classed as inactive. As for `CC(=O)OC(C)C[N+](C)(C)C` (stereo not given), the result was inactive. Turning to `CCCCCCCCCCCCCOS(=O)(=O)O`, the molecule was called inactive.

Take `Cc1ccc(N(CC2=NCCN2)c2cccc(O)c2)cc1`: the call was inactive.

For the molecule `CCOCCC(=O)OCC`, the outcome was inactive.

For the molecule `O=S(=O)(Cl)c1c(Cl)cccc1Cl`, the molecule was classed as inactive. Same read-out and setting: the same measure for `CC1CCc2nccnc21` (stereo not given): “inactive”.

As to `CCNc1nc(N)nc(Cl)n1`, the result was inactive. On the same count and under the same terms, the same measure for `CC(C)COC(=O)COc1cc(Cl)c(Cl)cc1Cl`: “inactive”; for `CC(=O)Oc1cccc(O)c1`: “inactive”.

Consider `O=S(=O)(O)CO`, for which the molecule was classed as inactive.

Regarding `CC(=O)OCCC1CCCCC1`, the call was inactive. Still for that read-out and setting: then `CC(=O)NNC(C)=O`, with “inactive”; and `CC(C)C(=O)OCCOc1ccccc1`, with “inactive”. In the case of `O=C(CCS)OCC(COC(=O)CCS)(COC(=O)CCS)COC(=O)CCS`, the call was inactive. For `CNc1c2c(nn1C)CCCC2`, the call was inactive. Same read-out and setting: the same measure for `CC(CCc1ccc(O)cc1)NCCc1ccc(O)c(O)c1` (stereo not given): “inactive”. Regarding `CCOC(=O)c1ccc(NC(=O)CN2CCCCC2)cc1`, the outcome was inactive.

Consider `c1ccc(CNc2ncnc3c2ncn3C2CCCCO2)cc1` (stereo not given), for which the molecule was called inactive. On the same count and under the same terms, then `CC1CCCC(=O)C1=O` (stereo not given), with “inactive”; and `O=c1[nH][nH]c(=O)c2cc([N+](=O)[O-])ccc12`, with “inactive”; and `CCCCCCCC/C=C\CCCCCCCC(=O)OCCO`, with “inactive”. In the case of `O=C(Nc1ccc(C(=O)O)c(O)c1)c1ccccc1`, the outcome was inactive. For `CCCCCCCC(=O)OCCCCCC`, the call was inactive. Still for that read-out and setting: the same measure for `CCN(CC)c1cccc(O)c1`: “inactive”.

As for `O=C(O)c1cccc(C[C@@H]2COc3ccc(OCc4nc5cc(F)ccc5s4)cc3[C@@H]2O)c1`, the molecule was classed as inactive.

Regarding `[Cl][Nd]([Cl])[Cl]`, the molecule was classed as inactive. Take `COc1ccc(C(=O)NCc2ccc(OCCN(C)C)cc2)cc1OC`: the molecule was classed as inactive. Same read-out and setting: then `CCOC(=O)c1c(N)sc2c1CCN(Cc1ccccc1)C2`, with “inactive”; and `COc1cc(OC)c2ccc(=O)oc2c1`, with “inactive”; and `Nc1ccc(F)cc1`, with “inactive”. Regarding `CC(C)N=C=NC(C)C`, the molecule was called inactive. On to `CC(=O)c1ccc[nH]1`, for which the molecule was classed as inactive. Still for that read-out and setting: then `O=P(O)(O)Oc1ccccc1`, with “inactive”. In the case of `CC1C(C)(C)C2=C(C(=O)CCC2)C1(C)C` (stereo not given), the outcome was inactive.

On to `CCCCCCCCCCCCCCN(C)C`, for which the outcome was inactive. On the same count and under the same terms, the same measure for `O=C1OC(=O)c2c(Br)c(Br)c(Br)c(Br)c21`: “inactive”. As to `Cc1ccc2c(c1[N+](=O)[O-])C(=O)c1ccccc1C2=O`, the molecule was classed as inactive. Consider `C[C@@H]1C[C@H]2[C@@H]3CCC4=CC(=O)C=C[C@]4(C)[C@@]3(F)[C@@H](O)C[C@]2(C)[C@@]1(O)C(=O)COP(=O)(O)O`, for which the molecule was called inactive.

These data come from PubChem BioAssay (Tox21).
